The source of these data is PubChem BioAssay AID1053180 (Broad Institute, 2014).

Molecules are shown by their SMILES. Values joined by “and” are separate entries in the source; they are usually repeats but may differ in a detail not shown here. Equal entries are not always repeated. The campaign covered roughly 9,600 compounds. About 20 (0.2%) were called active.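 Rule for the calls: active = highest normalized replicate activity of 15 or more, or at least half the replicates reach 15 or more; inactive = neither condition met.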 Many of the other results were omitted from the sample, so actives are more common in it than they were. More than one record can exist for a structure, and the calls need not agree.

The experiment in a line: activators of Pax4 gene expression, primary screen, RT-PCR, mouse alpha TC1 cells, single point (AID 1053180).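 Note: Pax4 Ct normalized to GAPDH with activation seen as lower delta delta Ct; plate controls were plate neutral control wells for no effect and Pax4 plasmid positive control for full effect.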 Particulars: Pax4 mRNA qPCR, 6 days, at 10 µM, stronger effect = higher value, 100% = Pax4 plasmid added at qPCR. (In qPCR the cycle at which signal appears reflects the starting amount.)
Take `CC(=O)N1[C@@H]2Cn3c(ccc(-c4cccnc4)c3=O)[C@H]1[C@@H](C(=O)NC1Cc3ccccc3C1)[C@@H]2CO`: the activation was 0% (inactive).

Take `COc1ccc(-c2ccc(C3[C@@H]4CN(S(=O)(=O)c5ccccc5C)C[C@H]3N4)cc2)cc1` (stereo partly specified): the activation is 0.369% (inactive) and 0.0145% (inactive).

As to `CN(C)CC(=O)N1[C@H](C(=O)Nc2nccs2)[C@@H](CO)[C@@H]2Cn3c(ccc(C4=CCCCC4)c3=O)[C@@H]21`, the activation is 0% (inactive).

In the case of `C/C=C/c1ccc(C2[C@@H]3CN(C(=O)Nc4ccc(C(F)(F)F)cc4)C[C@H]2N3)cc1` (stereo partly specified), the activation is 32.9% (active) and 0.0565% (inactive).

`COc1ccc(S(=O)(=O)Nc2ccc3c(c2)CC(=O)N([C@H](C)CO)C[C@@H](C)[C@H](CN(C)Cc2ccc(C(=O)Nc4ccccc4N)cc2)O3)cc1`: the activation is 0.03% (inactive).

Consider `CN(C)C(=O)c1cccc(-c2ccc(C3[C@@H]4CN(Cc5ccccc5F)C[C@H]3N4)cc2)c1` (stereo partly specified), for which the activation was 1.26% (inactive) and 21.9% (active).

As for `O=C(C[C@H]1CC[C@H]2[C@@H](COC[C@@H](O)CN2S(=O)(=O)c2ccc(F)cc2)O1)NCCN1CCCCC1`, the activation was 0.003% (inactive).

On to `COCC(=O)Nc1ccc2c(c1)OC[C@H](C)N(C)C[C@H](C)[C@H](OC)CN(C)C2=O`, for which the activation is 0% (inactive).

In the case of `C[C@H]1CN([C@@H](C)CO)C(=O)c2cc(NS(=O)(=O)c3ccc(F)cc3)ccc2O[C@H]1CN(C)C(=O)Nc1ccccc1`, the activation is 0.002% (inactive).

For the compound `O=C(Nc1ccccc1)N1CC(=O)N2[C@@H](CO)[C@H](c3ccc(C#CC4CCCCC4)cc3)[C@@H]2C1`, the activation is 0% (inactive).

Regarding `COCC(=O)N1CC(=O)N2[C@H](CO)[C@H](c3ccc(-c4ccccc4F)cc3)[C@@H]2C1`, the activation was 0% (inactive).

In the case of `CCCC(=O)N1CC2(C1)CN(C(=O)c1ccc(F)cc1)[C@H](CO)c1[nH]c3cc(OC)ccc3c12`, the activation was 0.003% (inactive).

Take `COc1cccc(CN2C[C@@H]3N[C@H](C2)C3c2ccc(-c3ccccc3C)cc2)c1` (stereo partly specified): the activation is 0.0245% (inactive) and 0.039% (inactive).

As to `O=C(C1CCOCC1)N1CC(=O)N2[C@H](CO)[C@@H](c3ccc(/C=C/c4ccccc4)cc3)[C@H]2C1`, the activation was 0.002% (inactive).

For `CC(C)CN(C[C@H]1N[C@H](CO)[C@@H]1c1ccccc1)C(=O)C1CCCCC1`, the activation was 0% (inactive).

Take `O=S(=O)(c1ccc(F)cc1)N1C[C@@H]2N[C@H](C1)C2c1ccc(/C=C/c2ccccc2)cc1` (stereo partly specified): the activation is 8.33% (active) and 0.035% (inactive).

On to `O=C(CN1CCOCC1)N1CC[C@@H]2[C@@H](CO)Nc3ccc(-c4ccccc4F)cc3[C@@H]21`, for which the activation is 0.001% (inactive).

Turning to `COc1ccc(S(=O)(=O)N(C)C[C@@H]2Oc3c(NC(=O)c4nc5ccccc5s4)cccc3C(=O)N([C@@H](C)CO)C[C@@H]2C)cc1`, the activation was -0.002% (inactive).

As to `COc1cccc(S(=O)(=O)N[C@H]2CC[C@@H](CC(=O)NC3Cc4ccccc4C3)O[C@@H]2CO)c1`, the activation is 0.0015% (inactive).

In the case of `CN(C)C(=O)c1ccc(-c2ccc([C@@H]3[C@@H](CO)N4C(=O)CN(C(=O)CC5CC5)C[C@H]34)cc2)cc1`, the activation is 0.005% (inactive).

For the compound `CO[C@@H](CN(C)Cc1cc(F)ccc1F)[C@@H](C)CN(C(=O)Nc1ccc(C(F)(F)F)cc1)[C@H](C)CO`, the activation was 19.2% (active).

Turning to `CN(C)CC(=O)N1[C@H](CO)[C@@H](c2ccc(C#CC3CCCCC3)cc2)[C@@H]1C#N`, the activation was 0.005% (inactive).

As for `O=C(c1ccc2c(c1)OCO2)N1C[C@@H]2N[C@H](C1)C2c1ccc(/C=C/c2ccccc2)cc1` (stereo partly specified), the activation was 0.452% (inactive) and 0.1% (inactive).

Consider `COCC(=O)N1C[C@@H](C)[C@@H](OC)CN(C)C(=O)c2ccc(NC(=O)Nc3cccc(F)c3)cc2OC[C@H]1C`, for which the activation is -0.0005% (inactive).

`C[C@@H]1CN([C@H](C)CO)C(=O)c2ccccc2-c2ccccc2CO[C@@H]1CN(C)Cc1ccc2c(c1)OCCN2C`: the activation was 0.075% (inactive).

As for `C[C@@H]1CN([C@H](C)CO)C(=O)Cc2cc(NC(=O)C3CCCCC3)ccc2O[C@H]1CN(C)Cc1ccc(Cl)c(Cl)c1`, the activation was 0.389% (inactive).
